# The supplement of paper PMC12024424
# Where a name gives a salt, the structure may show the parent alone.
# System: Staphylococcus aureus Sa2 (MRSA, cystic fibrosis isolate)
# Assay: growth reduction vs untreated control (viable cell count); higher = stronger antibacterial activity; extreme values may be limits of the assay
# Conditions: 0.1 mM; 24 h
# Procedure: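 Single-dose screen of the MedChem Express Drug Repurposing Library (0.1 mM, 1% DMSO) against planktonic MRSA S. aureus Sa2 (CF isolate) in TSB in 96-well plates, 37 °C aerobic, 24 h. Assays were run in triplicate and repeated twice.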
row,SMILES,growth reduction [%]
1,C=C[C@@H]1C[C@]1(NC(=O)[C@@H]1C[C@@H](Oc2ncc(OC)c3ccc(Cl)cc23)CN1C(=O)[C@@H](NC(=O)OC(C)(C)C)C(C)(C)C)C(=O)NS(=O)(=O)C1CC1 [Asunaprevir],100
2,CC1(C)CCC(C)(C)c2cc(NC(=O)c3ccc(C(=O)O)cc3)ccc21 [Tamibarotene],100
3,O=C(NC1CCN(CCCCC2(C(=O)NCC(F)(F)F)c3ccccc3-c3ccccc32)CC1)c1ccccc1-c1ccc(C(F)(F)F)cc1 [Lomitapide],100
4,Cc1nc(C(=O)NCC(=O)O)c(O)c2ccc(Oc3ccccc3)cc12 [Roxadustat],98
5,CC(/C=C/C=C(\C)C(=O)O)=C\C=C\C=C(C)\C=C\C=C(/C)C(=O)O [Transcrocetin meglumine salt],92
6,CNC(=O)c1cc(Oc2ccc(NC(=O)Nc3ccc(Cl)c(C(F)(F)F)c3)c(F)c2)ccn1 [Regorafenib (Hydrochloride)],100
7,O=c1ccc2ccc(O)c(O)c2o1 [Daphnetin],98
8,CNCc1ccc(C)c(NC(=O)c2ccc(Nc3nc(-c4ccccc4)c4ccccc4n3)cc2)c1,100
9,O=C(O)c1cc(F)c2nc(N3[C@@H]4CC[C@H]3C[C@@H](OCc3c(-c5ccccc5OC(F)(F)F)noc3C3CC3)C4)sc2c1 [Tropifexor],100
10,CCc1nc(-c2cccc(C)c2)c(-c2ccnc(NC(=O)c3ccccc3)c2)s1,100
11,CCCCCCCCCCCC[N+](C)(C)CCOc1ccccc1 [Domiphen (bromide)],100
12,Clc1ccc(C(Cn2ccnc2)OCc2ccc(Sc3ccccc3)cc2)c(Cl)c1 (stereo unspecified) [Fenticonazole (Nitrate)],100
13,CC(C)c1cc(Oc2c(Br)cc(NC(=O)CC(=O)O)cc2Br)ccc1O [Eprotirome],100
14,OC(c1cc(C(F)(F)F)nc2c(C(F)(F)F)cccc12)C1CCCCN1 (stereo unspecified) [Mefloquine (hydrochloride)],100
15,CCCCCCCC/C=C/CCCCCCCC(=O)OC[C@H]1O[C@@H](n2ccc(N)nc2=O)C(F)(F)[C@@H]1O [Gemcitabine (elaidate)],100
16,Cc1cc(Nc2ncc(Cl)c(Nc3ccccc3S(=O)(=O)C(C)C)n2)c(OC(C)C)cc1C1CCNCC1 [Ceritinib dihydrochloride],100

row,SMILES,growth reduction [%]
1,Cc1c(CN(C)C(=O)/C=C/c2cnc3c(c2)CCC(=O)N3)oc2ccccc12,100
2,Cc1noc(-c2ccc(-c3ccc(C4(C(=O)O)CC4)cc3)cc2)c1NC(=O)O[C@H](C)c1ccccc1,100
3,O=C(OCC(O)CO)c1ccccc1Nc1ccnc2cc(Cl)ccc12 (stereo unspecified) [Glafenine],100
4,CCc1oc2ccccc2c1C(=O)c1cc(Br)c(O)c(Br)c1 [Benzbromarone],100
5,Cc1ccc(C(=O)N(CCCN)[C@@H](c2oc3cc(Cl)ccc3c(=O)c2Cc2ccccc2)C(C)C)cc1,100
6,CC[C@H]1[C@@H](O)[C@@H]2[C@H](CC[C@]3(C)[C@@H]([C@H](C)CCC(=O)O)CC[C@@H]23)[C@@]2(C)CC[C@@H](O)C[C@@H]12 [Obeticholic acid],98
7,CCCCCCNC(=O)n1cc(F)c(=O)[nH]c1=O [Carmofur],100
8,c1cn2cc(-c3ccc4cn[nH]c4c3)nc(Nc3ccc(N4CCOCC4)cc3)c2n1 [Entospletinib],96
9,CCCCCCCCCCCCCCCC[N+](C)(C)CCN(Cc1ccc(OC)cc1)c1ncccn1 [Thonzonium (bromide)],100
10,CC[C@H](C)C(=O)O[C@H]1C[C@@H](C)C=C2C=C[C@H](C)[C@H](CC[C@@H]3C[C@@H](O)CC(=O)O3)[C@H]21 [Lovastatin],100
11,COc1cccc(OC)c1-c1cc(C(=O)NC2(C(=O)O)C3CC4CC(C3)CC2C4)nn1-c1ccnc2cc(Cl)ccc12 (stereo unspecified) [Meclinertant],100
12,CC(C)Nc1nc2cc(Cl)c(Cl)cc2n1[C@H]1O[C@@H](CO)[C@H](O)[C@@H]1O [Maribavir],94
13,CC(C)(C)CC(C)(C)c1ccc(OCCOCC[N+](C)(C)Cc2ccccc2)cc1 [Benzethonium chloride],100
14,Cc1cc(SCc2sc(-c3ccc(C(F)(F)F)cc3)nc2C)ccc1OCC(=O)O,100
15,CCN1CCN(Cc2ccc(-c3cc4c(N[C@H](C)c5ccccc5)ncnc4[nH]3)cc2)CC1,100
